# Assay outcomes: PubChem, Broad Institute
# T cruzi growth-1: T. cruzi intracellular proliferation inhibitors, primary screen, cell-based, beta-gal Tulahuen parasites, NIH3T3 host, luminescence | T. cruzi beta-gal in NIH3T3, GalScreen luminescence, 90 h | inhibition, % at 8.34 µM | 5.9% of 77,000 active;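 active means mean inhibition above about 93%, with at least 55% of replicates each passing it, limit read from the data, passing the limit was not always enough; inconclusive means only one of those two conditions holds; inactive means neither condition holds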
# Pf Dd2 inh: P. falciparum Dd2 growth inhibitors, primary screen, SYBR Green fluorescence, single dose replicates. 72 h; hits give low values. activity change, % at 10 µM. 2.3% of 94,000 active. AID 1159554, 2015; in the data active means activity change below about -80%; inconclusive means no clear call, values can overlap the other calls
# C diff HTS: C. difficile growth inhibitors, primary screen, HTS; growth activity, negative = inhibition, % at 16 µg/mL (by protocol); Clostridium difficile clinical isolate growth, OD600, 24 h; hits give low values; AID 1259249, 2017; 0.25% of 86,000 active;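 active means mean growth activity at or below -80% and every replicate also at or below -80%; inconclusive means mean at or below -80% but some replicate above -80%; inactive means mean growth activity above -80%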;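 further: 0% = DMSO wells and -100% = levofloxacin 16 µg/mL wells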
# T cruzi growth-2: T. cruzi intracellular proliferation inhibitors, confirmation, cell-based, NIH3T3 host, beta-gal parasite, luminescence, cherry-pick | shares compounds with T cruzi growth-1 | 72% of 5,600 active | inhibition, % at 8.35 µM | T. cruzi beta-gal in NIH3T3, GalScreen luminescence, 90 h;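 active means mean replicate inhibition above about 95% and at least 55% of replicates individually reaching it, limit read from the data; inconclusive means only one of the two criteria is met; inactive means neither criterion is met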
# T cruzi growth-3: inhibitors of intracellular T. cruzi replication, confirmation, NIH3T3 host cells, beta-gal parasites, cherry-pick, set 2; AID 651740, 2012; inhibition, % at 2.09 µM; 21% of 5,600 active; T. cruzi beta-gal in NIH3T3, GalScreen luminescence, 90 h; shares compounds with T cruzi growth-1;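 active means mean inhibition above about 95%, with at least 55% of replicates also reaching it, limit read from the data; inconclusive means meets just one of the two conditions; inactive means meets neither condition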;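 further: plate controls were neutral control median for no effect and positive control median for full effect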
# 3T3 cytotox: cytotoxicity in mouse NIH/3T3 fibroblasts, confirmation, cytotoxicity control for T. cruzi proliferation inhibitor project, cell-based, cherry-pick, single point | cytotoxicity (signal decrease), % at 8.35 µM | NIH/3T3 viability, CellTiter-Glo ATP luminescence, 90 h | shares compounds with T cruzi growth-1 | AID 651742, 2012 | 14% of 5,600 active;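 active means mean signal decrease across replicates above about 35% based on untreated-well scatter, with enough replicates individually passing, limit read from the data; inconclusive means no rule stated though some were filed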;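 further: 0% = median of neutral control wells and 100% = median of positive control wells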
# 3T3 cytotox 2: NIH/3T3 fibroblast cytotoxicity, confirmation, cytotoxicity control, cell-based, cherry-pick, single point, set 2. shares compounds with T cruzi growth-1. NIH/3T3 viability, CellTiter-Glo ATP luminescence, 90 h. inhibition, % at 24.9 µM. 56% of 5,600 active;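 active means mean loss of cell viability signal at or above a set limit, and enough replicates individually reaching it; inconclusive means meets only the mean limit or only the replicate share; inactive means meets neither condition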;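 further: 0% = median of neutral control wells and 100% = median of positive control wells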
# Active calls of the source: *; ? = inconclusive; . = no result given; + = active, no number. Rows were chosen to be rich in hits. Some 6.7% of all compounds tested hit in one or more screens of this group.
SMILES,T cruzi growth-1,Pf Dd2 inh,C diff HTS,T cruzi growth-2,T cruzi growth-3,3T3 cytotox,3T3 cytotox 2
COCC#Cc1cnc2c(c1)C(=O)N([C@@H](C)CO)C[C@H](C)[C@@H](CN(C)C(=O)c1ccc(F)cc1)O2,33.6,-0.6,-2.5,.,.,.,.
COc1ccc(-c2ccc([C@H]3[C@H]4CN(C(=O)c5ccc(F)cc5)CCCCN4[C@H]3CO)cc2)cc1,76.3,-7.2,11.2,.,.,.,.
N#Cc1ccc(-c2ccc([C@H]3[C@@H](CO)N4CCCCN(C(=O)Nc5ccc(F)cc5)C[C@@H]34)cc2)cc1,99.5*,-6.9,6.0,111.5*,63.2,-7.7,15.4
C[C@H]1CCCCO[C@@H](CN(C)C(=O)Nc2ccc3c(c2)OCO3)[C@@H](C)CN([C@@H](C)CO)C(=O)c2cc(NC(=O)Nc3ccc(F)cc3)ccc2O1,103.0*,-56.0,5.3,106.4*,74.7,-0.8,-9.3
CN(C)C(=O)c1ccc(-c2ccc([C@@H]3[C@H](CO)N4CCCCN(CC5CC5)C[C@@H]34)cc2)cc1,73.8,11.9,-5.5,.,.,.,.
C[C@H]1CN([C@@H](C)CO)C(=O)c2cc(-c3ccncc3)cnc2O[C@@H]1CN(C)Cc1ccc(Oc2ccccc2)cc1,98.3*,-70.5,-12.1,104.8*,77.6,32.9,103.5*
COc1ccccc1-c1ccc([C@H]2[C@@H](CO)N(C(=O)C3CCCCC3)[C@H]2C#N)cc1,74.4,6.2,2.7,.,.,.,.
COc1ccc2c3c(n(C)c2c1)[C@H](CO)N(C(=O)C1CCCCC1)CC31CCN(C(=O)Nc2cccc(F)c2)CC1,.,-46.3,5.0,.,.,.,.
C[C@H](CO)N1C[C@H](C)[C@@H](CN(C)Cc2ccc(C(=O)Nc3ccccc3N)cc2)Oc2c(NC(=O)C3CCOCC3)cccc2C1=O,99.4*,-47.7,2.2,101.8*,86.7,2.7,4.1
O=C(CN1CCOCC1)N1CCCCN2[C@H](CO)[C@H](c3ccc(/C=C/c4ccccc4)cc3)[C@@H]2C1,106.2*,-9.2,-12.3,107.5*,86.3,40.5*,41.5*
COCCNC(=O)[C@@H]1[C@@H](CO)[C@@H]2Cn3c(ccc(-c4ccccc4F)c3=O)[C@H]1N2S(C)(=O)=O,52.4,.,6.4,.,.,.,.
C[C@H](CO)N1C[C@H](C)[C@H](CN(C)Cc2ccccc2)Oc2c(NS(C)(=O)=O)cccc2C1=O,17.7,-34.5,0.9,.,.,.,.
C[C@@H]1CN([C@@H](C)CO)C(=O)c2c(c3ccccc3n2C)-c2ccccc2CO[C@H]1CN(C)S(=O)(=O)c1ccsc1,?,-64.3,3.9,108.2*,53.9,6.2,46.6*
CC(C)C(=O)Nc1ccc2c(c1)C(=O)N(C)[C@@H]1CC[C@@H](CC(=O)NCc3cccc(F)c3)O[C@@H]1CO2,-4.6,-51.7,-0.1,.,.,.,.
C[C@H]1CCCCO[C@@H](CN(C)C(=O)Nc2ccc(C(F)(F)F)cc2)[C@@H](C)CN([C@@H](C)CO)C(=O)c2cc(N(C)C)ccc2O1,?,33.9,1.5,103.1*,50.0,-8.2,19.9
C[C@@H](O)C#Cc1ccc([C@H]2[C@H](CO)N3CCCCN(S(=O)(=O)c4ccccc4)C[C@@H]23)cc1,104.9*,-19.2,-5.7,71.2,-2.6,2.4,5.0
C[C@@H]1CN([C@@H](C)CO)S(=O)(=O)c2ccc(C#Cc3ccccc3)cc2O[C@@H]1CN(C)S(=O)(=O)c1cn(C)cn1,36.2,-26.5,-10.5,.,.,.,.
C[C@@H]1CN([C@@H](C)CO)S(=O)(=O)c2ccc(C3=CCCCC3)cc2O[C@@H]1CN(C)C(=O)Cc1ccncc1,96.6*,-68.1,-1.8,89.0,58.8,18.5,31.6*
Cc1ccc(S(=O)(=O)Nc2ccc3c(c2)C(=O)N([C@H](C)CO)C[C@@H](C)[C@H](CN(C)C(=O)NC2CCCCC2)OCCCC[C@@H](C)O3)cc1,79.7,-27.9,2.9,.,.,.,.
COc1cccc(C#Cc2ccc([C@@H]3[C@H]4CN(C(=O)c5ccccc5)CC(=O)N4[C@H]3CO)cc2)c1,.,-48.4,-4.9,.,.,.,.
O=C(C[C@H]1CC[C@@H](NC(=O)C2CCC2)[C@H](CO)O1)Nc1nccs1,20.6,1.4,-0.8,.,.,.,.
COc1ccc(CN(C)C[C@@H]2OCCCC[C@H](C)Oc3ccc(NC(=O)c4ccncc4)cc3C(=O)N([C@H](C)CO)C[C@@H]2C)cc1,-26.9,-21.3,6.3,.,.,.,.
Cc1noc(C)c1NC(=O)Nc1ccc2c(c1)C(=O)N([C@H](C)CO)C[C@H](C)[C@H](CN(C)C(=O)Cc1ccccc1)OCCCC[C@H](C)O2,106.0*,-3.4,-2.9,35.5,22.6,-8.1,-13.2
COc1ccc(C#Cc2ccc3c(c2)O[C@H](CN(C)C(=O)Nc2cccc(OC)c2)[C@@H](C)CN([C@@H](C)CO)S3(=O)=O)cc1,109.4*,-85.2*,.,100.1*,110.1*,?,17.0
C[C@H](CO)N1C[C@H](C)[C@@H](CN(C)S(=O)(=O)c2ccc(F)cc2)Oc2cc(C#Cc3ccc(F)cc3)ccc2S1(=O)=O,107.4*,-48.3,4.8,100.0*,108.6*,28.4,64.6*
SMILES,T cruzi growth-1,Pf Dd2 inh,C diff HTS,T cruzi growth-2,T cruzi growth-3,3T3 cytotox,3T3 cytotox 2
C[C@H]1CN([C@@H](C)CO)C(=O)c2c(c3ccccc3n2C)-c2ccccc2CO[C@H]1CN(C)Cc1ccc(F)cc1,.,-48.7,30.2,.,.,.,.
CO[C@@H]1CC[C@@H]2CCN(C)C(=O)[C@H](C)CN(C)C(=O)c3cccc(C#N)c3OC[C@H]1O2,14.4,.,-5.8,.,.,.,.
Cc1ccc(S(=O)(=O)N(C)C[C@@H]2Oc3ccc(NC(=O)Nc4ccccc4)cc3C(=O)N([C@H](C)CO)C[C@@H]2C)cc1,.,-0.4,-1.4,.,.,.,.
CCCNC(=O)N(C)C[C@@H]1Oc2ncc(-c3ccc(F)cc3)cc2C(=O)N([C@H](C)CO)C[C@H]1C,.,5.9,3.5,.,.,.,.
C[C@H]1CN([C@@H](C)CO)S(=O)(=O)c2ccc(C#Cc3ccccc3F)cc2O[C@H]1CN(C)CC1CC1,100.0,-63.6,12.3,.,.,.,.
CC(C)NC(=O)Nc1ccc2c(c1)C(=O)N([C@@H](C)CO)C[C@H](C)[C@@H](CN(C)Cc1ccc(Cl)c(Cl)c1)OCCCC[C@H](C)O2,.,.,5.3,.,.,.,.
C[C@@H]1CN([C@@H](C)CO)C(=O)c2cccc(NC(=O)NC3CCCCC3)c2O[C@@H]1CN(C)Cc1ccc2c(c1)OCO2,93.1,-15.1,-2.4,.,.,.,.
C[C@@H]1CN([C@H](C)CO)C(=O)c2cc(C3=CCCC3)cnc2O[C@@H]1CN(C)Cc1ccccc1,7.7,-17.1,4.1,.,.,.,.
Cc1ccc(-c2ccc3c(c2)O[C@H](CN(C)C(=O)C2CCCCC2)[C@@H](C)CN([C@H](C)CO)S3(=O)=O)cc1,112.4*,-18.0,.,107.7*,102.6*,-15.5,93.8*
